# According to PubChem BioAssay (NCATS):
# Inconclusive results are not listed. Entries that show only a call come without a potency. Calls of active or inactive are those of the source. Calls come from the whole dose curve; as a rule, active = well fitted curve in the direction sought with a large enough effect; inconclusive = small, poorly fitted or top-dose-only effect, or another doubt; inactive = no such curve, though single readings can be large; an effect the other way counts as inactive or inconclusive.
# Assay: qHTS of pediatric cancer cell lines to identify multiple opportunities for drug repurposing: Primary screen for TC32 cells (AID 1347089); note: nearly all actives have a fitted effect of over 60% in size
# Settings: TC32 Ewing sarcoma viability, CellTiter-Glo luminescence, 48 h; series mostly up to 45.8 µM
# Method in brief: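 Measured quantity: luminescence from CellTiter-Glo, reflecting metabolically active TC32 cells following 48 h of compound. Curves came straight from multi-point titrations, with 8 or 11 points in primary and 11 in confirmatory screening.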
# Potency is the fitted concentration of half-maximal effect.
row,SMILES,Potency
1,CC(CN(C)C)CN1c2ccccc2CCc2ccccc21 (stereo unspecified),inactive
2,COCCOC(=O)C1=C(C)NC(C)=C(C(=O)OC/C=C/c2ccccc2)C1c1cccc([N+](=O)[O-])c1 (stereo unspecified),inactive
3,O=C1OC(OC(=O)c2cccnc2Nc2cccc(C(F)(F)F)c2)c2ccccc21 (stereo unspecified),inactive
4,CCCCc1ncc(/C=C(\Cc2cccs2)C(=O)O)n1Cc1ccc(C(=O)O)cc1,inactive
5,O=C(O)CN1C(=O)c2cccc3cccc(c23)C1=O,inactive
6,COC(=O)C1=C(C)NC(C)=C(C(=O)OC)C1c1ccccc1[N+](=O)[O-],inactive
7,CCN(CC)CCCC(C)Nc1c2ccc(Cl)cc2nc2ccc(OC)cc12 (stereo unspecified),inactive
8,O=C(CCCN1CCN(c2ccccn2)CC1)c1ccc(F)cc1,inactive
9,Cc1cc(C(C#N)c2ccc(Cl)cc2)c(Cl)cc1NC(=O)c1cc(I)cc(I)c1O (stereo unspecified),inactive
10,C=Cc1c(C)c2cc3[nH]c(cc4nc(cc5nc(cc1[nH]2)C(C)=C5CCC(=O)O)C(CCC(=O)O)=C4C)c(C)c3C=C,inactive
11,Cc1ccc2nc(N)[nH]c(=O)c2c1Sc1ccncc1,8.36 µM (active)
12,C[C@H](NC(CCc1ccccc1)C(=O)O)C(=O)N1CCC[C@H]1C(=O)O (stereo partly specified),inactive
13,CN(C)CCC=C1c2ccccc2CCc2ccccc21,inactive
14,O=C1NC(=O)[C@@]2(CCOc3ccc(F)cc32)N1,inactive
15,CNCCC(Oc1ccc(C(F)(F)F)cc1)c1ccccc1 (stereo unspecified),inactive
16,CN1CCC[C@@H]1Cc1c[nH]c2ccc(CCS(=O)(=O)c3ccccc3)cc12,inactive
17,O=Cc1ccccc1C=O,inactive
18,CCCCOC(=O)c1ccc(O)cc1,inactive
19,CN(C)CC[C@@H](c1ccc(Cl)cc1)c1ccccn1,inactive
20,CC(=O)c1ccc2c(c1)N(CCCN(C)C)c1ccccc1S2,inactive
21,O=C1Nc2ccc(Cl)cc2[C@@](C#CC2CC2)(C(F)(F)F)O1,inactive
22,CNCCCC1c2ccccc2C=Cc2ccccc21,inactive
23,C[C@H]1O[C@@H](n2cc(F)c(=O)[nH]c2=O)[C@H](O)[C@@H]1O,inactive
24,Oc1ccc(C(O)CNCCCCCCNCC(O)c2ccc(O)c(O)c2)cc1O (stereo unspecified),inactive
25,COc1cc(C)c(Cc2cnc(N)nc2N)cc1OC,inactive
26,CCCCN(CCCC)CC(O)c1cc(Cl)cc2c1-c1ccc(Cl)cc1/C2=C/c1ccc(Cl)cc1 (stereo unspecified),inactive
27,CC(C)(C(=O)O)c1ccc(C(O)CCCN2CCC(C(O)(c3ccccc3)c3ccccc3)CC2)cc1 (stereo unspecified),inactive

# Assay: qHTS of pediatric cancer cell lines to identify multiple opportunities for drug repurposing: Primary screen for DAOY cells (AID 1347090); note: nearly all actives have a fitted effect of over 55% in size
# Settings: DAOY medulloblastoma viability, CellTiter-Glo luminescence, 48 h; series mostly up to 46 µM
# Method in brief: (§1)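 Eight- or eleven-point concentration series, 48 h treatment at 37 degrees C in growth media; readout CellTiter-Glo luminescence. Potency and efficacy were taken from the concentration-response curves.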
row,SMILES,Potency
1,CC(CN(C)C)CN1c2ccccc2CCc2ccccc21 (stereo unspecified),inactive
2,COCCOC(=O)C1=C(C)NC(C)=C(C(=O)OC/C=C/c2ccccc2)C1c1cccc([N+](=O)[O-])c1 (stereo unspecified),inactive
3,O=C1OC(OC(=O)c2cccnc2Nc2cccc(C(F)(F)F)c2)c2ccccc21 (stereo unspecified),inactive
4,CCCCc1ncc(/C=C(\Cc2cccs2)C(=O)O)n1Cc1ccc(C(=O)O)cc1,inactive
5,O=C(O)CN1C(=O)c2cccc3cccc(c23)C1=O,inactive
6,CSc1ccc2c(c1)N(CCC1CCCCN1C)c1ccccc1S2 (stereo unspecified),16.8 µM (active)
7,O=C(CCCN1CCN(c2ccccn2)CC1)c1ccc(F)cc1,inactive
8,C=Cc1c(C)c2cc3[nH]c(cc4nc(cc5nc(cc1[nH]2)C(C)=C5CCC(=O)O)C(CCC(=O)O)=C4C)c(C)c3C=C,inactive
9,C[C@H](NC(CCc1ccccc1)C(=O)O)C(=O)N1CCC[C@H]1C(=O)O (stereo partly specified),inactive
10,CN(C)CCC=C1c2ccccc2CCc2ccccc21,inactive
11,O=C1NC(=O)[C@@]2(CCOc3ccc(F)cc32)N1,inactive
12,CN1CCC[C@@H]1Cc1c[nH]c2ccc(CCS(=O)(=O)c3ccccc3)cc12,inactive
13,CC(C)c1c(C(=O)Nc2ccccc2)c(-c2ccccc2)c(-c2ccc(F)cc2)n1CC[C@@H](O)C[C@@H](O)CC(=O)O,4.22 µM (active)
14,O=Cc1ccccc1C=O,inactive
15,CCCCOC(=O)c1ccc(O)cc1,inactive
16,CN(C)CC[C@@H](c1ccc(Cl)cc1)c1ccccn1,inactive
17,CC(=O)c1ccc2c(c1)N(CCCN(C)C)c1ccccc1S2,inactive
18,C[C@H]1O[C@@H](n2cc(F)c(=O)[nH]c2=O)[C@H](O)[C@@H]1O,inactive
19,Oc1ccc(C(O)CNCCCCCCNCC(O)c2ccc(O)c(O)c2)cc1O (stereo unspecified),inactive
20,COc1cc(C)c(Cc2cnc(N)nc2N)cc1OC,inactive
21,CCCCN(CCCC)CC(O)c1cc(Cl)cc2c1-c1ccc(Cl)cc1/C2=C/c1ccc(Cl)cc1 (stereo unspecified),inactive
22,CC(C)(C(=O)O)c1ccc(C(O)CCCN2CCC(C(O)(c3ccccc3)c3ccccc3)CC2)cc1 (stereo unspecified),inactive

# Assay: qHTS of pediatric cancer cell lines to identify multiple opportunities for drug repurposing: Primary screen for SJ-GBM2 cells (AID 1347091)
# Settings: SJ-GBM2 viability, CellTiter-Glo luminescence, 48 h; series mostly up to 46 µM
# Method in brief: as §1
row,SMILES,Potency
1,NC1[C@H]2CN(c3nc4c(cc3F)c(=O)c(C(=O)O)cn4-c3ccc(F)cc3F)C[C@@H]12 (stereo partly specified),inactive
2,O=C1OC(OC(=O)c2cccnc2Nc2cccc(C(F)(F)F)c2)c2ccccc21 (stereo unspecified),inactive
3,CCCCc1ncc(/C=C(\Cc2cccs2)C(=O)O)n1Cc1ccc(C(=O)O)cc1,inactive
4,O=C(O)CN1C(=O)c2cccc3cccc(c23)C1=O,inactive
5,COC(=O)C1=C(C)NC(C)=C(C(=O)OC)C1c1ccccc1[N+](=O)[O-],inactive
6,O=C(CCCN1CCN(c2ccccn2)CC1)c1ccc(F)cc1,inactive
7,C=Cc1c(C)c2cc3[nH]c(cc4nc(cc5nc(cc1[nH]2)C(C)=C5CCC(=O)O)C(CCC(=O)O)=C4C)c(C)c3C=C,inactive
8,OCCN1CCN(CCCN2c3ccccc3Sc3ccc(Cl)cc32)CC1,21.1 µM (active)
9,C[C@H](NC(CCc1ccccc1)C(=O)O)C(=O)N1CCC[C@H]1C(=O)O (stereo partly specified),inactive
10,O=C1NC(=O)[C@@]2(CCOc3ccc(F)cc32)N1,inactive
11,CN1CCC[C@@H]1Cc1c[nH]c2ccc(CCS(=O)(=O)c3ccccc3)cc12,inactive
12,CC(C)c1c(C(=O)Nc2ccccc2)c(-c2ccccc2)c(-c2ccc(F)cc2)n1CC[C@@H](O)C[C@@H](O)CC(=O)O,11.9 µM (active)
13,O=Cc1ccccc1C=O,inactive
14,CCCCOC(=O)c1ccc(O)cc1,inactive
15,CN(C)CC[C@@H](c1ccc(Cl)cc1)c1ccccn1,inactive
16,CC(=O)c1ccc2c(c1)N(CCCN(C)C)c1ccccc1S2,inactive
17,Cc1c(O)cccc1C(=O)N[C@@H](CSc1ccccc1)[C@H](O)CN1C[C@H]2CCCC[C@H]2C[C@H]1C(=O)NC(C)(C)C,21.1 µM (active)
18,C[C@H]1O[C@@H](n2cc(F)c(=O)[nH]c2=O)[C@H](O)[C@@H]1O,inactive
19,Oc1ccc(C(O)CNCCCCCCNCC(O)c2ccc(O)c(O)c2)cc1O (stereo unspecified),inactive
20,COc1cc(C)c(Cc2cnc(N)nc2N)cc1OC,inactive
21,CCCCN(CCCC)CC(O)c1cc(Cl)cc2c1-c1ccc(Cl)cc1/C2=C/c1ccc(Cl)cc1 (stereo unspecified),inactive
22,CC(C)(C(=O)O)c1ccc(C(O)CCCN2CCC(C(O)(c3ccccc3)c3ccccc3)CC2)cc1 (stereo unspecified),inactive
